Activity calls are given as the source filed them. Calls come from the whole dose curve; as a rule, active = well fitted curve in the direction sought with a large enough effect; inactive = no such curve, though single readings can be large or run the other way.

Sequence of Alpha-galactosidase (Coffea arabica) (Q42656 whole entry, looked up): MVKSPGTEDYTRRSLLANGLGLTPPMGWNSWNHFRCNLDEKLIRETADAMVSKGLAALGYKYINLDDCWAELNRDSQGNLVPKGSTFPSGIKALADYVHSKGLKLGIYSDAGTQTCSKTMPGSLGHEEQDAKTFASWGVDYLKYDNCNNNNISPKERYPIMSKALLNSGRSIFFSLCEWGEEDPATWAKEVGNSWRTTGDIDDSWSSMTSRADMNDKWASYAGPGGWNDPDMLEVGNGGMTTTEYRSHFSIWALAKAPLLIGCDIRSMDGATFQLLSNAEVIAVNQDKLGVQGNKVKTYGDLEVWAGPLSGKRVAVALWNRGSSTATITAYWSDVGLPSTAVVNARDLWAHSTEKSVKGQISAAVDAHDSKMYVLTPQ

In the experiment the target is Alpha-galactosidase (Coffea arabica) (UniProt Q42656). The experiment is described as follows: Counterscreen for Glucocerebrosidase Inhibitors: qHTS Assay for Coffee Bean alpha-Galactosidase at pH 5.9 (AID 998). As to conditions: coffee bean alpha-galactosidase enzyme assay; series mostly up to 76.9 µM. In a few lines:
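Green coffee bean enzyme (2 nM final) was incubated with compounds (0.7 nM–77 uM) and 4-methylumbelliferyl alpha-D-galactopyranoside (80 uM) in citrate buffer pH 5.9, 20 min at room temperature. High-pH stop; fluorescence 365/440 nm; AC50 from Hill fits.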
Background: The purpose of a counterscreen is to sort out artefacts and off-target activity.
Turning to `CCOC(=O)c1ncn2c1CN(C)C(=O)c1cc(F)ccc1-2`, the result was inactive.

With `CC(C)(C)NC(=O)[C@H]1CC[C@H]2[C@@H]3CC[C@H]4NC(=O)C=C[C@]4(C)[C@H]3CC[C@]12C`, the result was inactive.

For the compound `O=C1c2c(O)ccc(O)c2C(=O)c2c(NCCNCCO)ccc(NCCNCCO)c21`, the result was inactive.

Regarding `Cc1oncc1C(=O)Nc1ccc(C(F)(F)F)cc1`, the compound was called inactive.

For `NNCCc1ccccc1`, the call was inactive.

Turning to `CN1CCN(CCCN2c3ccccc3Sc3ccc(C(F)(F)F)cc32)CC1`, the compound was called inactive.

With `CC1=C(/C=C/C(C)=C/C=C/C(C)=C/C(=O)Nc2ccc(O)cc2)C(C)(C)CCC1`, the result was inactive.

On to `O=C1NC(=O)C(c2ccccc2)(c2ccccc2)N1`, for which the result was inactive.

Take `CC(C)OC(=O)C(C)(C)Oc1ccc(C(=O)c2ccc(Cl)cc2)cc1`: the call was inactive.

Turning to `CC1=NS(=O)(=O)c2cc(Cl)ccc2N1`, the result was inactive.

As to `CN(Cc1cnc2nc(N)nc(N)c2n1)c1ccc(C(=O)N[C@@H](CCC(=O)O)C(=O)O)cc1`, the result was inactive.

Turning to `CCCNC(=O)NS(=O)(=O)c1ccc(Cl)cc1`, the outcome was inactive.

Turning to `CN(C)c1nc(N(C)C)nc(N(C)C)n1`, the compound was classed as inactive.

Take `CN1CCC(=C2c3ccccc3C=Cc3ccccc32)CC1`: the result was inactive.

For `CN(C)CCCN1c2ccccc2Sc2ccc(Cl)cc21`, the call was inactive.

In the case of `Clc1ccc2c(c1)C(N1CCNCC1)=Nc1ccccc1O2`, the compound was classed as inactive.

Take `Nc1nnc(-c2cccc(Cl)c2Cl)c(N)n1`: the compound was classed as inactive.

In the case of `NS(=O)(=O)c1cc2c(cc1Cl)NC=NS2(=O)=O`, the outcome was inactive.

As for `CN/C(=C\[N+](=O)[O-])NCCSCc1ccc(CN(C)C)o1`, the compound was called inactive.

Consider `NS(=O)(=O)Cc1noc2ccccc12`, for which the compound was called inactive.

For the compound `COc1ccc(Cl)cc1C(=O)NCCc1ccc(S(=O)(=O)NC(=O)NC2CCCCC2)cc1`, the call was inactive.

As to `O=c1[nH]cc(F)c(=O)[nH]1`, the call was inactive.

As for `Cc1ccccc1N1C(=O)c2cc(S(N)(=O)=O)c(Cl)cc2NC1C` (configuration not stated), the result was inactive.

As to `CN1CCN(CCCN2c3ccccc3Sc3ccc(Cl)cc32)CC1`, the result was inactive.

With `CC/C(=C(\c1ccccc1)c1ccc(OCCN(C)C)cc1)c1ccccc1`, the result was inactive.

`CN(C)CCCN1c2ccccc2CCc2ccc(Cl)cc21`: the call was inactive.

On to `NC[C@H](O)c1ccc(O)c(O)c1`, for which the result was inactive.

Turning to `N=c1nc(N2CCCCC2)cc(N)n1O`, the call was inactive.

As for `Cc1nc2n(c(=O)c1CCN1CCC(c3noc4cc(F)ccc34)CC1)CCCC2`, the call was inactive.

As to `CCC1(c2ccccc2)C(=O)NCNC1=O`, the call was inactive.

Consider `COC(=O)[C@H]1[C@H]2C[C@@H]3c4[nH]c5cc(OC)ccc5c4CCN3C[C@H]2C[C@@H](OC(=O)c2cc(OC)c(OC)c(OC)c2)[C@@H]1OC`, for which the call was inactive.

For `CN(C)CC/C=C1\c2ccccc2COc2ccccc21`, the call was inactive.

Take `CCN(CC)CCNC(=O)c1cc(Cl)c(N)cc1OC`: the compound was called inactive.

On to `Cn1cnc([N+](=O)[O-])c1Sc1ncnc2nc[nH]c12`, for which the compound was classed as inactive.

As for `Clc1ccc(C(c2ccccc2Cl)C(Cl)Cl)cc1` (configuration not stated), the compound was classed as inactive.

As to `CC(=O)Nc1nnc(S(N)(=O)=O)s1`, the call was inactive.

For `OCCN1CCN(CCCN2c3ccccc3Sc3ccc(C(F)(F)F)cc32)CC1`, the result was inactive.
